This passage reports z-score results from PubChem BioAssay AID1347074 (Center for Chemical Genomics, University of Michigan, 2019).

The whole screen tested about 47,000 compounds, of which about 2,800 (6%) were called active. The sample as a whole holds a higher share of actives than the screen did. Unmarked numbers belong to inactive results. No stated cut-off is given here; in the data, active means z-score above about 3 (passing the limit was not always enough); inactive means the rest.

Chain of Endoribonuclease Dicer (Homo sapiens) (Q9UPY3 whole entry, looked up): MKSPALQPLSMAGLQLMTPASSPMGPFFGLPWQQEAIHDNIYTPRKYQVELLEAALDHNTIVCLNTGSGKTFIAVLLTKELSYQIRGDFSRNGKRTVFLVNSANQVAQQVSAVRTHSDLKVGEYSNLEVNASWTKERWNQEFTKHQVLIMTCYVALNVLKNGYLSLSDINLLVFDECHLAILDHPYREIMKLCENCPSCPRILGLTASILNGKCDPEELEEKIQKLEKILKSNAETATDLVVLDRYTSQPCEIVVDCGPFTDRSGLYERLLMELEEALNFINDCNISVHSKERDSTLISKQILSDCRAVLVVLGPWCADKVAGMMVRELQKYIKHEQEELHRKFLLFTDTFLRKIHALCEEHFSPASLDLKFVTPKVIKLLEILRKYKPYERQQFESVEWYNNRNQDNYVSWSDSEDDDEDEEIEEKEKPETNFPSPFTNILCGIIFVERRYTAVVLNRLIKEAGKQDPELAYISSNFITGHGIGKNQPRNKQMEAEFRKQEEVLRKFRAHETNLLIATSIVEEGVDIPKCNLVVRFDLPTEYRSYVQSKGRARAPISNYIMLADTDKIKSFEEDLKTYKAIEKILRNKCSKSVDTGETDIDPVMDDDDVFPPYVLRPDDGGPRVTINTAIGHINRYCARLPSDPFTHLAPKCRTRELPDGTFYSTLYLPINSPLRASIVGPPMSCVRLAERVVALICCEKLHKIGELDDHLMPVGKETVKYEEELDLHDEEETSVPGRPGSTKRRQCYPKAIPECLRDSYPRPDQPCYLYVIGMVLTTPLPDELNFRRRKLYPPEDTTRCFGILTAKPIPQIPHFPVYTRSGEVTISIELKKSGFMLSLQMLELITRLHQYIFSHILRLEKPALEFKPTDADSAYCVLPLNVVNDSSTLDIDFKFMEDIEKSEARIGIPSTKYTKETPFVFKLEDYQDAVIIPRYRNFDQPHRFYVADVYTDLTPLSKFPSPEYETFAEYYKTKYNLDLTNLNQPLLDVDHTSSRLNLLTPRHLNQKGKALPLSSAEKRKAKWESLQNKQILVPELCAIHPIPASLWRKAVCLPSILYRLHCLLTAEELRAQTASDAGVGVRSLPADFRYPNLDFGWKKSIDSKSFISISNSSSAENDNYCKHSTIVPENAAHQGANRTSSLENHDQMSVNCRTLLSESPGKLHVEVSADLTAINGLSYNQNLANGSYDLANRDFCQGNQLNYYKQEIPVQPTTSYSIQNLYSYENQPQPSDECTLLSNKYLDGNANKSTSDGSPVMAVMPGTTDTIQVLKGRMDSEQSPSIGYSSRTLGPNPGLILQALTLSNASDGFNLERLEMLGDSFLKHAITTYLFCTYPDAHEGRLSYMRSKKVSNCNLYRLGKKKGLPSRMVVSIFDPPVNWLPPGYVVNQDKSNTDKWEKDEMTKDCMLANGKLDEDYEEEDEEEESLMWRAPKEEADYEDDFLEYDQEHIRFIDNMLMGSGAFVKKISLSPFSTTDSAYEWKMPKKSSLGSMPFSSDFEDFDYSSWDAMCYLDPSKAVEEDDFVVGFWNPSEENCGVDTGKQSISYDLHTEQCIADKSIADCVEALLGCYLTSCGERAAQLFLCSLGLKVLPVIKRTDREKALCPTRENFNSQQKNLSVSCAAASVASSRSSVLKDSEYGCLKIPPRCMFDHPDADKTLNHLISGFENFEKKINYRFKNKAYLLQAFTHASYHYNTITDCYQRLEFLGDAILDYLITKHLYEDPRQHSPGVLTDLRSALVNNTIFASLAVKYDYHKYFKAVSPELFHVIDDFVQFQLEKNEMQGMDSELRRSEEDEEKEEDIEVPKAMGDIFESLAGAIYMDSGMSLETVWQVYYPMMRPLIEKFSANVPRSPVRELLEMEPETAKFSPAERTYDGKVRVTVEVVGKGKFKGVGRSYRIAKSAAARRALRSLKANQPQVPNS

The test addresses Endoribonuclease Dicer (Homo sapiens) (UniProt Q9UPY3). Description: inhibitors of Dicer pre-microRNA processing, primary screen, biochemical, cat-ELCCA, chemiluminescence (AID 1347074).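 Further: plate controls were vehicle for no effect and no enzyme for full effect; higher signal means more uncleaved substrate so more Dicer inhibition.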 The settings on record: cat-ELCCA pre-miR-21 Dicer processing, at 25 µM, hits give high values.
For `CC(=O)Nc1cc(Sc2ccc(C)cc2)c(F)cc1[N+](=O)[O-]`, the z-score was -0.55.

With `CCOC(=O)/C(C#N)=C/Nc1ccc(OC)c(C(=O)OC)c1OC`, the z-score was -2.66. As for `CC1CCN(C(=S)NC2CC3CCC2C3)CC1` (stereo not given), the figure is 2.37; as for `O=C(Nc1ccc(F)cc1F)N1CCN(c2ccccn2)CC1`, 2.53.

Take `CC(C)(C)C(=O)Nc1ccncc1C(=O)O`: the z-score was -4.04. The same measure for `CC(C)c1ccc(C2N3CC4(C)CN2CC(C)(C3)C4)cc1` (stereo not given): 4.83 (active); for `COc1cccc2c1OC(c1ccccc1F)N1N=C(c3ccccc3O)CC21` (stereo not given): 5.58 (active).

Turning to `Cc1cc(C)c(S(=O)(=O)N2CCc3ccccc3C2)c(C)c1`, the z-score was 0.07. The same measure for `CCc1[nH]nc2c1C(c1ccc(OC)c(OC)c1)C(C#N)=C(N)O2` (stereo not given): -3.59; for `Cc1nc(-n2cccc2)sc1C(=O)N/N=C/c1ccc(Cl)cc1`: 0.46. As for `N#CC1=C(N)Oc2cc(O)ccc2C1c1cccc(Br)c1` (stereo not given), the figure is -2.59; as for `CCOC(=O)C1=C(C)NC2=C(C(=O)c3ccccc32)C1c1ccc(OC(=O)c2ccccc2)cc1` (stereo not given), -1.18.

Take `COc1cccc(CNCc2ccc3c(c2)OCO3)c1`: the z-score was 0.54. In the case of `Cc1ccc(S(=O)(=O)Nc2cccc(CCc3ccccn3)c2)cc1`, the z-score is -0.8. As for `COc1ccc(-c2noc(-c3ccc(Cl)cc3)n2)cc1OC1CCCC1`, the figure is -0.55; as for `CCC(C)c1ccc(O)c(/C=N/Nc2ccccc2)c1` (stereo not given), 6.05 (active); as for `Cc1ccc2c(c1)sc1ncc(NC(=O)c3ccc(C(C)(C)C)cc3)c(=O)n12`, -1.01. As for `CCCCOC(C)n1cc(Br)c(=O)[nH]c1=O` (stereo not given), the figure is 0.67; as for `COC(=O)c1cc(NC(=O)NC(=O)c2c(Cl)cccc2Cl)ccc1S(=O)(=O)Cc1ccc(Cl)cc1`, 1.45. The same measure for `c1ccc2[nH]c(NCCN3CCOCC3)nc2c1`: -0.76; for `COC(=O)c1c(NC(=O)CCCOc2ccc(Cl)cc2)sc2c1CCCC2`: 4.01 (active); for `CC(C(=O)N1CCCC1)N1c2cccc3cccc(c23)S1(=O)=O` (stereo not given): -0.76.

Consider `O=C(Oc1ccc2ccccc2c1)c1ccncc1`, for which the z-score was 0.81. As for `NC(=S)N/N=C/c1ccc(Cl)c(Cl)c1`, the figure is -1.14; as for `CCOC(=O)C1Cn2c(nc3c(c2=O)C(C)(CC)Cc2ccccc2-3)S1` (stereo not given), 3.52 (active); as for `c1ccc(C2=Nc3cccc4cccc(c34)N2)cc1`, -0.61. As for `NS(=O)(=O)c1ccc2c(c1)OCCO2`, the figure is -0.87.

As to `Cn1c2c(c(=O)n(C)c1=O)C(c1ccc(F)cc1)C1=C(N2)c2ccccc2C1=O` (stereo not given), the z-score was 1.52.

For the compound `CC1=C(C(=O)OC2CCCCC2)C(c2cccnc2)C2=C(CCCC2=O)N1` (stereo not given), the z-score is -0.48. The same measure for `COc1ccc(-n2cnc3cc(NCc4ccco4)ccc32)cc1`: 6.39 (active). As for `Fc1ccc(-n2nnnc2-c2cnc3ccc(Cl)cc3c2-c2ccccc2)cc1`, the figure is 0.2; as for `Cc1ccc(-c2nnc(Nc3ccccc3)c3ccccc23)cc1S(=O)(=O)NCCO`, 0.4. For `CCN1C(=O)C2(/C(=C(/O)c3ccccc3)C(=O)C(=O)N2CCCOC)c2ccccc21` (stereo not given), the z-score is 3.53 (active). The same measure for `CN(C)CCN1C(=O)C(=O)/C(=C(/O)c2ccc(F)cc2)C1c1cccs1` (stereo not given): 1.06; for `COCCOC(=O)c1c(C)oc2ccc(NS(=O)(=O)c3ccc(Cl)cc3)cc12`: -0.11.

For `O=C1Nc2ccc(Br)cc2C1O` (stereo not given), the z-score is -6.13. Take `CCn1c(CN2C(=O)CSc3ccccc32)n[nH]c1=S`: the z-score was 0.75. As for `Cc1cc(C)c(C#N)c(Sc2ccc(Cl)cc2)n1`, the figure is -0.54; as for `C=CCn1c(SCc2nnc(SCC(=O)c3ccc(Cl)cc3)o2)nnc1-c1ccccc1`, 1.72; as for `CCS(=O)(=O)n1nc(-c2ccccc2)nc1SCc1ccccc1`, 3.99 (active). As for `CCOC(=O)c1ccc(NC(=S)N(Cc2ccccc2)C(C)C)cc1`, the figure is -0.22; as for `O=C1c2ccc3c4c(ccc(c24)C(=O)N1c1ccccc1)C(=O)N(c1ccccc1)C3=O`, -0.71. As for `Cc1sc2nc3n(c(=O)c2c1C)N=C(c1cccs1)CS3`, the figure is 1.1.

Regarding `COc1ccc(S(=O)(=O)N(C(=O)c2ccncc2)c2ccc3oc(=O)sc3c2)cc1OC`, the z-score was 3.3 (active). As for `Clc1ccc(-c2csc(N/N=C\c3ccn[nH]3)n2)cc1`, the figure is 0.61. Take `O=C(CSc1nc2c(c(C(F)(F)F)n1)CCc1ccccc1-2)NCc1cccnc1`: the z-score is 2.31. In the case of `Cn1c(=O)c2c(nc(NCCc3ccccc3)n2Cc2ccccc2)n(C)c1=O`, the z-score was -1.91. As for `O=C1CC(N2CCN(C(c3ccccc3)c3ccccc3)CC2)C(=O)N1c1cccc(Cl)c1` (stereo not given), the figure is -0.21; as for `Cc1ccc(C2CC(C(F)(F)F)n3ncc(C(=O)N(C)Cc4cn(C)nc4C)c3N2)cc1` (stereo not given), -1.27. The same measure for `COc1ccc(Cl)cc1NC(=O)CSc1nc2ncccc2[nH]1`: 3.45 (active); for `CN(C)c1ccc(C2Nc3ccccc3NC3=C2C(=O)CC(c2ccc(Cl)cc2)C3)cc1` (stereo not given): 1.16. As for `CCc1ncc(C(O)c2ccccc2)n1C` (stereo not given), the figure is -0.48; as for `COC(=O)C(C(=O)OC)=C(SC)SC`, -1.16; as for `COc1ccc(C2N3CC4(C)CN2CC(C)(C3)C4)cc1` (stereo not given), 1.02.

Consider `CC(C)N(CCC#N)CN1C(=O)c2ccccc2C1=O`, for which the z-score is 1.63.

Turning to `CC(=O)NC(Cc1c[nH]c2ccccc12)C(=O)O` (stereo not given), the z-score was 2.44. The same measure for `Cc1ccc(S(=O)(=O)Nc2cccc(-c3cn4ccccc4n3)c2)cc1C`: 5.71 (active); for `CCOC(=O)c1sc(SC)c2c1-c1ccccc1N(C)S2(=O)=O`: -1.61; for `O=C1NC(c2ccccc2)=N/C1=C/c1ccc(F)cc1`: 3.84 (active).

On to `Cc1nn(Cc2ccc(C(=O)NCc3ccccn3)o2)c(C)c1[N+](=O)[O-]`, for which the z-score was 1.35. On to `Nc1cccc2c(S(=O)(=O)N3CCCCC3)cccc12`, for which the z-score is -1.6.

For `COc1ccc(Nc2nc3ccccc3nc2NS(=O)(=O)c2ccccc2)cc1OC`, the z-score is 1.78. For `S=c1nn[nH]n1-c1ccc(Cl)cc1Cl`, the z-score is -0.38. As for `O=[N+]([O-])c1ccc(Sc2ccc(Cl)cc2)nc1`, the figure is -0.03; as for `CC(CC(=O)O)Oc1ccc(Cl)cc1[N+](=O)[O-]` (stereo not given), -0.09. As for `CN1CCc2c(sc3c2C(=O)NC(c2ccc(Br)cc2)N3)C1` (stereo not given), the figure is -0.13. The same measure for `CCOc1ccc(NS(=O)(=O)c2ccc(Cl)cc2)cc1`: 0.5; for `Cc1ccc(N2C(=O)c3oc4cc(C)c(C)cc4c(=O)c3C2c2ccc(O)cc2)nc1` (stereo not given): 0.43; for `CN(C)c1ccc(NC(=O)C(=O)NCCO)cc1`: 3.85 (active).

`CCOc1ccc(/C(O)=C2\C(=O)C(=O)N(c3nccs3)C2c2ccc(F)cc2)cc1` (stereo not given): the z-score is 0.2. Consider `CC12CCC(C(=O)O)(CC1=O)C2(C)C` (stereo not given), for which the z-score was 2.29.

In the case of `C=CCOc1ccc2c(=O)cc(C(=O)OCC)oc2c1`, the z-score was -0.35.

With `CN(C)C(=O)Nc1ccc(C(C)(C)C)cc1`, the z-score is 0.46. The same measure for `COc1cccc(/C=N/NC(=O)c2cc(C)nc3ccc(Br)cc23)c1O`: 2.93; for `CC(=O)c1ccc(OCc2ccc(Cl)c(Cl)c2)c(C)c1O`: -0.27; for `C=CCOc1ccc(C2c3c(oc4ccccc4c3=O)C(=O)N2c2ccc(C)cn2)cc1` (stereo not given): 0.29. As for `O=C1CC(c2ccccc2)CC2=C1C(c1cccc(Cl)c1)Nc1ccccc1N2` (stereo not given), the figure is 1.52; as for `CN(C)NC(=O)c1csnc1-c1c(Cl)cccc1Cl`, 3.48 (active). As for `CCc1ccc(S(=O)(=O)Nc2cc(Cl)c3oc(=O)sc3c2)cc1`, the figure is 14.8 (active).

Consider `O=S(=O)(c1cccc(-c2cn3cccnc3n2)c1)N1CCCC1`, for which the z-score was 0.36. On to `CC(C)N1CCC(=O)N(c2ccccc2Cl)C1=O`, for which the z-score was 5.02 (active). The same measure for `COc1ccc(C(=O)COc2cc3c(C(=O)OC(C)C)c(C)oc3cc2Br)cc1`: 0.17; for `O=C(O)c1ccc(N2C(=O)CC(N3CCCCC3)C2=O)cc1` (stereo not given): -0.35.

Take `CC(C)Oc1ccc(C2N3CC4(C)CN2CC(C)(C3)C4)cc1` (stereo not given): the z-score was 2.35. As for `Cc1cc(C)cc(Oc2coc3cc(OCC(=O)O)ccc3c2=O)c1`, the figure is -0.66. Take `CCOC(=O)CSc1nc2cc(Cl)ccc2s1`: the z-score was 0.3.

With `Cc1noc(C)c1S(=O)(=O)N(C)C1CCCCC1`, the z-score was 0.73. `CCOc1ccc(-c2nc(-c3ccc(C)nc3OC)no2)cc1`: the z-score is 0.23. The same measure for `CCCCCCC#Cc1cncc(-c2nnc(SCC(=O)Nc3ccccc3)n2C)c1`: 0.64; for `CCOC(=O)c1sc(SC(C)C)c2c1CC(C)(C)CC2=O`: -1.12; for `Brc1ccccc1C1Nc2cccc3cccc(c23)N1`: 5.91 (active). The same measure for `Cc1cc(C(C)(C)C)ccc1NC(=O)COCC(=O)O`: 1.34. Turning to `O=C(O)CCCC(=O)Nc1ccc2c(c1)OCCO2`, the z-score is -0.36. Turning to `CCCCCCCCc1ccc(C(=O)O)cc1`, the z-score was -0.9. The same measure for `O=C(CSc1nc(-c2ccc(F)cc2)cc(C(F)(F)F)n1)N1CCOCC1`: -0.77.
